# ChEMBL document CHEMBL1961873, “Compounds: GSK PKIS; Assays: Nanosyn kinase panel” (2012)
# Several values for one entry are separate records, joined by “and”; a condition that tells them apart may be missing. Identical values can stand only once.
# Columns and labels:
# [1] = target: Tyrosine-protein kinase Fyn (Homo sapiens) (UniProt P06241); settings: at 1 µM
# [2] = target: Tyrosine-protein kinase HCK (Homo sapiens) (UniProt P08631); settings: at 0.1 µM
# [3] = target: Tyrosine-protein kinase HCK (Homo sapiens) (UniProt P08631); settings: at 1 µM
# [4] = target: Insulin-like growth factor 1 receptor (Homo sapiens) (UniProt P08069); settings: at 0.1 µM
# [5] = target: Insulin-like growth factor 1 receptor (Homo sapiens) (UniProt P08069); settings: at 1 µM
# [6] = target: Insulin receptor (Homo sapiens) (UniProt P06213); settings: at 0.1 µM
# [7] = target: Insulin receptor (Homo sapiens) (UniProt P06213); settings: at 1 µM
# [8] = target: Insulin receptor-related protein (Homo sapiens) (UniProt P14616); settings: at 0.1 µM
# [9] = target: Insulin receptor-related protein (Homo sapiens) (UniProt P14616); settings: at 1 µM
# [10] = target: T1, Tyrosine-protein kinase ITK/TSK (Homo sapiens) (UniProt Q08881); settings: at 0.1 µM;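 note: mean percent inhibition of ITK from the GSK PKIS screen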
# T1 sequence (whole entry): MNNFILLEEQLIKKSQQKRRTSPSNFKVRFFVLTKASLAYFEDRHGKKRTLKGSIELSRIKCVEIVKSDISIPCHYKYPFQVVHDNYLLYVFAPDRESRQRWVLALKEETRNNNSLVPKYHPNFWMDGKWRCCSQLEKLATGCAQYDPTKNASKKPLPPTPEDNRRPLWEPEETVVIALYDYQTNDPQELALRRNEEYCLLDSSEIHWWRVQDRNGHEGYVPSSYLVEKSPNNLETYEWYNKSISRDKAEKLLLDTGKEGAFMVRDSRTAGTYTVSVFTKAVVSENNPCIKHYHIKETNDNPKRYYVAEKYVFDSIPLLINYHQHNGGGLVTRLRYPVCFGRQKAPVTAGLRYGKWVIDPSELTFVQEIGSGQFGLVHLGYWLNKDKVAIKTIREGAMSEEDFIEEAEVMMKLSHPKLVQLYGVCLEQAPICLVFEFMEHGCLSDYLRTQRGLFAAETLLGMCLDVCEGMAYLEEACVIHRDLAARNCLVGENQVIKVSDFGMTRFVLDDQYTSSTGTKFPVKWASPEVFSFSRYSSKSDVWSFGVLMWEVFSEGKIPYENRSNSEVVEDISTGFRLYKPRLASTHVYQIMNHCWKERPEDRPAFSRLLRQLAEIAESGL
# Insulin receptor (Homo sapiens), sequence (P06213 28-758 limits assumed): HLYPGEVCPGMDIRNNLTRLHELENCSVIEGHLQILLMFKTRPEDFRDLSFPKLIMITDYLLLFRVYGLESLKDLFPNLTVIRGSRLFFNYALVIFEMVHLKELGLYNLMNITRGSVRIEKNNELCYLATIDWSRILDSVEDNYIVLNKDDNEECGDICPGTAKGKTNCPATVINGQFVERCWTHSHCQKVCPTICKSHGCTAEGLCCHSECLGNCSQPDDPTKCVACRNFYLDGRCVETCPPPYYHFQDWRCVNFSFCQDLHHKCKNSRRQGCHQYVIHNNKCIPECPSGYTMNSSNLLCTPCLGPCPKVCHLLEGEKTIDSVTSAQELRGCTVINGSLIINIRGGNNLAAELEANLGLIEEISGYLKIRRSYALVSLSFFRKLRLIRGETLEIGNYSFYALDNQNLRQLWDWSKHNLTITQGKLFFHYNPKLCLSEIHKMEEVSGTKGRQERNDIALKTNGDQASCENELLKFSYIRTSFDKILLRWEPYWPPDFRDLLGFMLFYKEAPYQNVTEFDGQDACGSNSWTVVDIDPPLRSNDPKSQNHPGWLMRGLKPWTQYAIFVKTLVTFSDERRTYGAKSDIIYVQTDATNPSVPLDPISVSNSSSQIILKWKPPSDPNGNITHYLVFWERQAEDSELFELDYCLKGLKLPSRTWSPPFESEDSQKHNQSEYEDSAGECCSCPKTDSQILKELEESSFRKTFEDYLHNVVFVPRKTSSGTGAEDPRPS
# Insulin receptor (Homo sapiens), sequence (P06213 763-1382 limits assumed): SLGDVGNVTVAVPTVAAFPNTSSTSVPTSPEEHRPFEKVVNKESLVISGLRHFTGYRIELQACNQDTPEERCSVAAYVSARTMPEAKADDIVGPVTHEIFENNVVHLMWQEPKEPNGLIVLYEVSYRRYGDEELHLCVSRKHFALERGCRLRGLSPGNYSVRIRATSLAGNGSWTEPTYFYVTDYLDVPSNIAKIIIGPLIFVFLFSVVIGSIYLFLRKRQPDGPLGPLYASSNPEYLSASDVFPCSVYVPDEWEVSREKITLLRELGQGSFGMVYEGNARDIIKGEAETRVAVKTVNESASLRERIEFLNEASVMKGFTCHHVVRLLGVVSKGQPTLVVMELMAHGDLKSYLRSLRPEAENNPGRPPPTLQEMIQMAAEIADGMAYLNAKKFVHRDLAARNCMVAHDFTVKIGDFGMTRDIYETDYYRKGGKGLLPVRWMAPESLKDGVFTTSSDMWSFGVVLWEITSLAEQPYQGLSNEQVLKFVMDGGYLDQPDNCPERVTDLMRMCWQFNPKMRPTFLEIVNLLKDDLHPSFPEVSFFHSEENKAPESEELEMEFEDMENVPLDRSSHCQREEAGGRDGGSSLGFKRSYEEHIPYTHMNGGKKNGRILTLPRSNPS
# Insulin receptor-related protein (Homo sapiens), sequence (P14616 27-742 limits assumed): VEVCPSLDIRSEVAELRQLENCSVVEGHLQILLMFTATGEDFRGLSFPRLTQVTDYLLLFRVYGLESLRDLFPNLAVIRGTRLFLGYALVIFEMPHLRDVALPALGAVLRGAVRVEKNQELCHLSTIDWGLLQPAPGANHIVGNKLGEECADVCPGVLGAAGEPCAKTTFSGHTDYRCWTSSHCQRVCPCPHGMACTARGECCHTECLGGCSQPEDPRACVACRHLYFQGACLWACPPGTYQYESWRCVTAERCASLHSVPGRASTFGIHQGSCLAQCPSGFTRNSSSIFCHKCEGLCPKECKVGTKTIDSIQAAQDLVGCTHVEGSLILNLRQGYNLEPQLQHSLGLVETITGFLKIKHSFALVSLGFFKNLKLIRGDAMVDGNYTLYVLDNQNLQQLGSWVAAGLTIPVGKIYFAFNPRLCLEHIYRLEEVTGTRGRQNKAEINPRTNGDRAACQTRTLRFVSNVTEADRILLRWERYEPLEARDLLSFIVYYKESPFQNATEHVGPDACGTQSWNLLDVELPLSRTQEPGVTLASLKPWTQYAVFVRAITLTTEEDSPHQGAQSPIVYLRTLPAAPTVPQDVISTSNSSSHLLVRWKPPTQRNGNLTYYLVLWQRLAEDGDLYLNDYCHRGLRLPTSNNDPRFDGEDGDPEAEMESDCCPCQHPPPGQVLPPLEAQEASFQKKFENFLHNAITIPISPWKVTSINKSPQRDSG
# Insulin receptor-related protein (Homo sapiens), sequence (P14616 747-1297 limits assumed): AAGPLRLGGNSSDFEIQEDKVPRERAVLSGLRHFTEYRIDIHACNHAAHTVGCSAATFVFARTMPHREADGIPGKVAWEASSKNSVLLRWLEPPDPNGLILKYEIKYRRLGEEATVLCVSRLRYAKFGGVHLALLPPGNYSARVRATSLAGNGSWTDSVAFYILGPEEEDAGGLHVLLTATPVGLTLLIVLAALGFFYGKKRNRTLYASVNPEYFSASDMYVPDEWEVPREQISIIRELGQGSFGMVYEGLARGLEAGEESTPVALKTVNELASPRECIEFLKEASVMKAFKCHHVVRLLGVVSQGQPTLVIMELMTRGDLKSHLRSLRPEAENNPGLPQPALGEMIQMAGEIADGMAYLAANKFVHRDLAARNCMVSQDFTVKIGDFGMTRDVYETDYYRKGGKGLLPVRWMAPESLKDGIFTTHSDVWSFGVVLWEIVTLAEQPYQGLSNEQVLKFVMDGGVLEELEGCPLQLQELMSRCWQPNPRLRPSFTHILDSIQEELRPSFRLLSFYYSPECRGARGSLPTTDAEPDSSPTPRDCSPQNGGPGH
# Tyrosine-protein kinase Fyn (Homo sapiens), sequence (P06241 2-537 limits assumed): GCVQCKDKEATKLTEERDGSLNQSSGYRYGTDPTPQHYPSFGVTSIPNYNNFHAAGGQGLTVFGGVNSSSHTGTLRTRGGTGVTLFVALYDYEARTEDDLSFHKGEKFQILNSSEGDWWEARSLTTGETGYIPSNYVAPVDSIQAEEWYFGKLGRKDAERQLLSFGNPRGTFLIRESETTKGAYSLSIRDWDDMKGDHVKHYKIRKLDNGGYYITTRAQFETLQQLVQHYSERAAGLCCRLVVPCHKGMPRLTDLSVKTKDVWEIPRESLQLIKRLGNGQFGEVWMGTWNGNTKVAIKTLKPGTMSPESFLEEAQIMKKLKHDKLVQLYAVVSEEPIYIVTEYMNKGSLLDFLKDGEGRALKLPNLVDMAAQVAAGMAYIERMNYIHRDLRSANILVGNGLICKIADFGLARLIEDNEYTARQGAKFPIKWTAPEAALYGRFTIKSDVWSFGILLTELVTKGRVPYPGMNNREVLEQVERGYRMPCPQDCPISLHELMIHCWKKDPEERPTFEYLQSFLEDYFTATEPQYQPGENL
# Insulin-like growth factor 1 receptor (Homo sapiens), sequence (P08069 31-736 limits assumed): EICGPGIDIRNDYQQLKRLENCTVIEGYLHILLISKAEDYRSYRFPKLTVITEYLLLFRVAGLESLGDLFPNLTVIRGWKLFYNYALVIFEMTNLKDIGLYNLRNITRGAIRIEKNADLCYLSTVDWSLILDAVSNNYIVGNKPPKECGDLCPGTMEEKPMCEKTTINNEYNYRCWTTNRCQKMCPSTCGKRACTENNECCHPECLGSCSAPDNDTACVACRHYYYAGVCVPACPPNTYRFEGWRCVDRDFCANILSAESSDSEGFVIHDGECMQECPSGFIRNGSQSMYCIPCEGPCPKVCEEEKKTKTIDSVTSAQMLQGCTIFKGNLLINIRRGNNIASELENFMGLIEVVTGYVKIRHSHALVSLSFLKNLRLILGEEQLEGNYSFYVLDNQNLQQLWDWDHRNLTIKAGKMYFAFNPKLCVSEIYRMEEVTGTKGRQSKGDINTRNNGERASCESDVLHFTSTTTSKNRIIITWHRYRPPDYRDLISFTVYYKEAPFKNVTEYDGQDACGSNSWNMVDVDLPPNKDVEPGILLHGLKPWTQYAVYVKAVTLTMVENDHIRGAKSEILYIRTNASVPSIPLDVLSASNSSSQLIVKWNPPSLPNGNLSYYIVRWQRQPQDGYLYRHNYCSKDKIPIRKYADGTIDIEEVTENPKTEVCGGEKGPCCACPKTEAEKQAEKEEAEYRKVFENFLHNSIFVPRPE
# Insulin-like growth factor 1 receptor (Homo sapiens), sequence (P08069 741-1367 limits assumed): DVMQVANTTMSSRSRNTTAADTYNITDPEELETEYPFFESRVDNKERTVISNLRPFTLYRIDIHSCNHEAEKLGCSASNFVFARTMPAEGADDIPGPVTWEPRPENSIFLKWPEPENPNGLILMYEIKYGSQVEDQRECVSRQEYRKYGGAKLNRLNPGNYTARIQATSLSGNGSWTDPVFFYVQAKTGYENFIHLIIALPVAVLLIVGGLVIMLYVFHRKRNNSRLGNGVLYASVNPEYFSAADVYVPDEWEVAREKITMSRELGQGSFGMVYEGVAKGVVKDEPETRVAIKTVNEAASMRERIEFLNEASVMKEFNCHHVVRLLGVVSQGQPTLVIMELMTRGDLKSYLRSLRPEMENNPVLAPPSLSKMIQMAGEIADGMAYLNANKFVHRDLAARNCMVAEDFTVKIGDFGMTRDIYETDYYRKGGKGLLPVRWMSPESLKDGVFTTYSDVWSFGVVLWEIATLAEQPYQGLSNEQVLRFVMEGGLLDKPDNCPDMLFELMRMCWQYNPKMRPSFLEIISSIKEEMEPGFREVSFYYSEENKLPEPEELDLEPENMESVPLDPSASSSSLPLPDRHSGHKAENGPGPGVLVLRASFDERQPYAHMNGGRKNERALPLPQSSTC
# Tyrosine-protein kinase HCK (Homo sapiens), sequence (P08631 2-526 limits assumed): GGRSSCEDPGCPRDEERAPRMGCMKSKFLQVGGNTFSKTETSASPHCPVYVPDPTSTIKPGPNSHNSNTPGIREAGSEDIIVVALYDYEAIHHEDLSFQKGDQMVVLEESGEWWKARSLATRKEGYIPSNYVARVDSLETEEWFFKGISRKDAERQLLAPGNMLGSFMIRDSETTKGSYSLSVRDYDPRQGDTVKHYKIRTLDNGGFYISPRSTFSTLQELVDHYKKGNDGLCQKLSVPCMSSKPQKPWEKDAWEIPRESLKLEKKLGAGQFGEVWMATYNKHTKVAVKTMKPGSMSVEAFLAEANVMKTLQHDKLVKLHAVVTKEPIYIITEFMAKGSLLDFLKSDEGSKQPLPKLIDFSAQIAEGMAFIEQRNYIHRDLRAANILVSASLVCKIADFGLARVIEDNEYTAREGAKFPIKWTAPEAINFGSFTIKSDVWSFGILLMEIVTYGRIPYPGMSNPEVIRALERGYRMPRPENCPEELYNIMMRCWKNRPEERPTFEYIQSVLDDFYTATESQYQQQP
SMILES,inhibition [1],inhibition [2],inhibition [3],inhibition [4],inhibition [5],inhibition [6],inhibition [7],inhibition [8],inhibition [9],inhibition [10]
CCN1CCC(C(=O)Nc2n[nH]c3nnc(-c4cccc(F)c4F)cc23)CC1,0.66%,0.33%,0.65%,-0.72%,-1.06%,-0.08%,1.38%,-1.17%,-1.67%,0.47%
COc1cc(N2CCN(C(C)C)CC2)ccc1Nc1nc(Nc2cccc(F)c2C(=O)O)c2cc[nH]c2n1,0.99%,4.6%,9.23%,65.7%,89.8%,82.6%,95.5%,22.1%,82.3%,1.35%
c1cnn2ncc(-c3ccnc(NCCCN4CCOCC4)n3)c2c1,3.59%,8.43%,6.17%,3.62%,1.61%,4.01%,4.01%,2.15%,0.25%,1.02%
NS(=O)(=O)c1cccc(N/C=C2\C(=O)Nc3ccccc32)c1,4.25%,6.87%,17.6%,2.44%,5.81%,5.3%,11.9%,2.22%,2.55%,1.13%
O=C1Nc2ccccc2/C1=C1\CCc2cc(O)ccc21,7.65%,6.34%,14.6%,4.61%,12.5%,7.96%,23%,3.81%,2.83%,3.68%
CS(=O)(=O)CCNCc1ccc(-c2ccc3ncnc(Nc4ccc(OCc5cccc(C(F)(F)F)c5)cc4)c3c2)o1,0.05%,9.32%,11.7%,18.2%,11.6%,11.2%,3.04%,1.51%,3.38%,1.71%
N#Cc1cccc(Nc2ncc(-c3ccccc3)o2)c1,10.8%,0.69%,7.33%,0.34%,0.27%,1.81%,4.42%,0.61%,-0.06%,1.16%
COc1ccc(-c2nn3ncccc3c2-c2ccnc(Nc3ccc(F)c(F)c3)n2)cc1,12.1%,3.38%,16.5%,2.75%,3.2%,4.32%,2.06%,3.12%,3.47%,0.92%
CCOc1ccc2c(-c3ccnc(Nc4cc(OC)cc(C(F)(F)F)c4)n3)cnn2n1,13.1%,3.74%,4.95%,8.6%,7.42%,-0.85%,1.65%,-0.39%,0.03%,0.24%
O=C(O[C@H]1CN[C@H](C#Cc2cc3ncnc(Nc4ccc5c(ccn5Cc5cc(F)ccc5F)c4)c3s2)C1)N1CCOCC1,0.77%,4.89%,8.93%,2.56%,2.8%,6.64%,2.68%,1.67%,2.01%,1.67%
CS(=O)(=O)Nc1ccc(-c2cc(-c3ccccc3)cc(C(N)=O)c2N)cc1,-0.83%,2.58%,4.51%,15.8%,8.99%,4.43%,3.29%,-1.45%,0.85%,0.8%
CN1CCC(n2cnc(-c3ccc(F)cc3)c2-c2ccnc(NCCO)n2)CC1,1.8%,3.07%,9.14%,3.65%,4.78%,2.63%,3.28%,3.34%,2.39%,1.66%
c1ccc(-c2n[nH]cc2-c2ccnc(-c3ccc(OCCn4ccnc4)cc3)c2)nc1,7.07%,1.8%,9.8%,6.59%,2.24%,2.91%,2.56%,-0.75%,-0.28%,0.01%
N#Cc1ccc2c(-c3ccnc(NC4CC4)n3)c(-c3ccc(F)cc3)nn2c1,0.92%,1.95%,1.1%,1.58%,-2.63%,0.02%,-1.67%,-0.15%,0.6%,0.02%
Nc1nonc1-c1nc2cnccc2n1C1CC1,1.39% and -1.43%,5.06% and 2.65%,10.4% and 4.62%,2.14% and -5.78%,3.37% and -3.55%,-0.15% and 4.69%,2.19% and 6.69%,2.59% and 0.39%,3.14% and 0.7%,1.56% and -2.28%
CNC(=O)c1cncc(/C=C/c2ccccc2C)c1,10.8%,6.15%,20.1%,3.6%,6.92%,2.85%,2.34%,4.17%,2.86%,1.32%

SMILES,inhibition [1],inhibition [2],inhibition [3],inhibition [4],inhibition [5],inhibition [6],inhibition [7],inhibition [8],inhibition [9],inhibition [10]
CS(=O)(=O)CCNCc1ccoc1-c1ccc2ncnc(Nc3ccc(OCc4ccccc4)cc3)c2c1,7.94%,0.7%,5.65%,1.37%,-0.73%,0.36%,1.13%,-1.72%,0.44%,-0.12%
Cc1nnc(-c2cccc(-c3ccc(C(=O)NCC4CC4)cc3)c2)o1,0.54%,5.93%,8.3%,3.76%,6.53%,9.39%,5.71%,4.48%,3.22%,0.99%
Cc1cc(O)cc(C)c1/C=C/c1cncc(C(=O)OC(C)(C)C)c1,39.1%,11.3%,51.5%,4.61%,2.33%,3.02%,4.74%,2.54%,1.64%,1.16%
CNC(=O)c1ncccc1Nc1nc(Nc2cc3c(cc2OC)CCCN3C(=O)CN(C)C)nc2[nH]ccc12,2.48%,5.56%,8.62%,97%,97.9%,100%,98.1%,78.2%,94.3%,1.95%
O=C(Nc1n[nH]c2nnc(-c3cccnc3)cc12)C1CC1,4.86%,0.81%,2.83%,0.22%,-1.27%,3.48%,1.82%,-0.87%,-1.01%,0.11%
COc1cc(Nc2ncc(-c3ccccc3)o2)cc(OC)c1,26.5%,8.41%,19.9%,-0.03%,4.18%,1.03%,5.64%,2.92%,2.43%,-0.12%
Nc1ncnc2occ(-c3ccc(NC(=O)Nc4cc(C(F)(F)F)ccc4F)cc3)c12,24.3% and 15.7%,9.61% and 2.25%,46.5% and 31.6%,11.3% and 1.32%,10.7% and 0.73%,2.86% and 1.65%,13.2% and 8.78%,1.56% and -3.07%,1.62% and -3%,2.22% and -1.63%
Fc1ccc(Nc2nccc(-c3c(-c4ccc(C(F)(F)F)cc4)nn4ncccc34)n2)cc1F,2.19%,4.54%,7.92%,1.9%,4.26%,4.61%,3.27%,3.45%,2.2%,1.45%
OCCCNc1nccc(-c2c(-c3ccc(F)cc3)nn3cc(C(F)(F)F)ccc23)n1,4.88%,5.52%,5.92%,1.8%,1.03%,0.28%,3.33%,3.08%,1.53%,1.09%
CC(C)c1ccc(-c2cc(-c3c[nH]nc3-c3ccccn3)ccn2)cc1,1.91%,2.47%,4.67%,1%,2.04%,-0.15%,1.37%,-0.94%,-0.37%,0.84%
Cc1ccc(-c2cc3c(NC(=O)C4CC4)ncnc3o2)cc1,5.49%,7.39%,21.8%,5.44%,5.98%,5.37%,5.18%,5.59%,2.34%,1.76%
COc1cccc(-n2ncc3c(N/N=C/c4ccc(C(=O)NCCN(C)C)cc4)ncnc32)c1,84.5%,23.1%,68.8%,3.78%,4.69%,0.94%,1.97%,5.09%,1.31%,2.07%
CCCNc1cccc(-n2ncc3c(N/N=C/c4ccncc4)ncnc32)c1,52.8%,7.22%,35.8%,0.75%,-0.01%,1.6%,0.96%,0.19%,1.63%,6.02%
CS(=O)(=O)CCNCc1ccc(-c2ccc3ncnc(Nc4ccc(OCc5ccccc5)cc4)c3c2)o1,14.9%,7.13%,14.3%,1.22%,2.03%,-0.92%,2.86%,1.91%,2.07%,0.71%
COc1c(C(N)=O)cc(-c2ccc(Cl)cc2)cc1-c1ccc(S(N)(=O)=O)cc1,2.81%,6.39%,7.93%,7.44%,4.41%,9.51%,5.04%,2.33%,3.46%,2.02%
